Experimental findings from PubChem BioAssay (NCI) are described below.

Assay [1] can be described thus: NCI Yeast Anticancer Drug Screen. Data for the rad50 strain (AID 155).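 Note: 0% = growth of vehicle-only cultures of the same strain.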 The settings on record: S. cerevisiae rad50 strain growth inhibition; at 50.0 µM; active compounds read high. In a few lines: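 Inhibition values express reduced yeast growth in compound-treated cultures relative to vehicle-treated controls.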
A short description of assay [2]: NCI Yeast Anticancer Drug Screen. Data for the mec2-1 strain (AID 157). The settings on record: S. cerevisiae mec2-1 strain, at 50.0 µM, active compounds read high. In a few lines: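 Each compound was tested on mec2-1 yeast, a strain altered in DNA damage repair or cell cycle control. Growth inhibition is reported relative to vehicle.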
A short description of assay [3]: NCI Yeast Anticancer Drug Screen. Data for the sgs1 mgt1 strain (AID 161).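 Note: 0% = growth of cultures given vehicle only.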 The settings on record: S. cerevisiae sgs1 mgt1 strain, at 50.0 µM, active compounds read high. In a few lines:
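Read-out: growth inhibition vs vehicle controls. Cells: mutant yeast strain deficient in DNA damage repair.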

Assay [4] is described as follows: NCI Yeast Anticancer Drug Screen. Data for the cln2 rad14 strain (AID 165).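 Note: 0% = growth equal to vehicle treated cultures.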 The settings on record: S. cerevisiae cln2 rad14 strain, at 50.0 µM, active compounds read high. In a few lines: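 Test compounds were added to cln2 rad14 yeast cultures; inhibition of growth was then determined by comparison with vehicle treatment.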
A short description of assay [5]: NCI Yeast Anticancer Drug Screen. Data for the bub3 strain (AID 167). The settings on record: S. cerevisiae bub3 mutant strain, at 50.0 µM, active compounds read high. In a few lines: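 Steps: expose the mutant yeast strain to compound; grow alongside vehicle-treated cultures; measure growth; express inhibition against the vehicle cultures.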
Assay [6] is described as follows: NCI Yeast Anticancer Drug Screen. Data for the mlh1 rad18 strain (AID 175). The settings on record: S. cerevisiae mlh1 rad18 strain growth inhibition; at 50.0 µM; active compounds read high. In a few lines: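 Inhibition values reflect reduced growth of mutant yeast versus vehicle-treated controls following compound exposure; the mutations affect DNA damage repair.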

This is part of a sample that, as a whole, favours compounds with a hit. Of some 79,000 tested, about 15% had one in any assay. Unmarked numbers belong to inactive results. The source made the active and inactive calls. Cut-off read from the data, not from the text of the source: active = growth inhibition above about 70%; inactive = the rest.

For `C1CCC2CC(NC3=NCCO3)CCC2C1` (stereo unspecified), the growth inhibition is 8.85% in assay [1]; 21.1% in assay [2]; 0.35% in assay [3]; -7% in assay [4]; 22.2% in assay [5]; -85.6% in assay [6].
In the case of `Nc1nc(C2CCCCC2)cc(=O)[nH]1`, the growth inhibition in assay [1] is 1.2%; in assay [2], 9%; in assay [3], -4.3%; in assay [4], -25.1%; in assay [5] it was 5.5%; in assay [6] it was -0.65%.
For `CN(C)Cc1ccccc1O`, the growth inhibition in assay [1] was 4.15%; in assay [2] it was 17.6%; in assay [3], -3.6%; in assay [4], -17.6%; in assay [5], 5.65%; in assay [6] it was -51.5%.
For the compound `O=C(O)c1ccncc1C(=O)c1csc2ccccc12`, the growth inhibition in assay [1] was 7.9%; in assay [2] it was 14.2%; in assay [3], 27.1%; in assay [4], 22.1%; in assay [5] it was 30.4%; in assay [6] it was 19.3%.
As for `C=CCCCCCCCCC(=O)N(CC#N)CC(C)C`, the growth inhibition in assay [1] was 79.1% (active); in assay [2], 82% (active); in assay [3], 91.5% (active); in assay [4] it was 76% (active); in assay [5], 87.2% (active); in assay [6] it was 91.5% (active).
`O=C(NC(O)C(=O)O)c1ccc(Cl)cc1` (stereo unspecified): the growth inhibition is -10.9% in assay [1]; -10.9% in assay [2]; -6.2% in assay [3]; 17.3% in assay [4]; -6.4% in assay [5]; -27.9% in assay [6].
With `NC(Cc1cccc(F)c1)C(=O)O` (stereo unspecified), the growth inhibition in assay [1] was -1.3%; in assay [2], -30.1%; in assay [3], 6.7%; in assay [4] it was -12.4%; in assay [5] it was -9.1%; in assay [6], 10%.
`COc1ccc(C=O)c(C(=O)O)c1OC`: the growth inhibition in assay [1] is -7.7%; in assay [2], -52.9%; in assay [3], -2.8%; in assay [4] it was 17.2%; in assay [5], -20.2%; in assay [6] it was -3.7%.
As for `O=C(NNC(=O)c1cccc2ccccc12)c1cccc(Cl)c1`, the growth inhibition in assay [1] was 3.5%; in assay [2], -41.5%; in assay [3] it was -6.9%; in assay [4], 4.05%; in assay [5] it was -4.05%; in assay [6], -13.9%.
As to `CC(O)c1cc2c(s1)C(=O)c1sccc1C2=O` (stereo unspecified), the growth inhibition in assay [1] was 90.6% (active); in assay [2], 93.5% (active); in assay [3] it was 92% (active); in assay [4], 91.2% (active); in assay [5], 91.9% (active); in assay [6], 91.2% (active).
As to `CCOC(=O)C(C)=P(c1ccccc1)(c1ccccc1)c1ccccc1`, the growth inhibition in assay [1] is -1.6%; in assay [2], -5.8%; in assay [3], -1%; in assay [4], -39.2%; in assay [5] it was -0.7%; in assay [6] it was -11.3%.
Take `O=C1/C(=C/c2ccc(Cl)c(Cl)c2)CCC/C1=C\c1ccc(Cl)c(Cl)c1`: the growth inhibition in assay [1] is 30.4%; in assay [2], -5.85%; in assay [3], 2.7%; in assay [4], 2.95%; in assay [5] it was -3.7%; in assay [6], 1.2%.
`CCOC(=N)CC(=O)NC(C)c1ccccc1` (stereo unspecified): the growth inhibition in assay [1] was 2.25%; in assay [2], -3.6%; in assay [3], -6%; in assay [4] it was 14.3%; in assay [5], 0.15%; in assay [6], 1.85%.
For `Nc1nc2ncc(=O)[nH]c2c(=O)[nH]1`, the growth inhibition in assay [1] was -35.1%; in assay [2], -4.2%; in assay [3], -8.55%; in assay [4], -31.3%; in assay [5], 20.3%; in assay [6], -8.4%.
Regarding `COc1ccc(/C(Cl)=C(\C=O)c2cc(OC)c(OC)c(OC)c2)cc1OC`, the growth inhibition in assay [1] was -0.9%; in assay [2], 23.1%; in assay [3] it was -5%; in assay [4] it was 13.8%; in assay [5] it was -3.45%; in assay [6], 13.9%.
As to `Cc1ccc(-c2nnc(CCCCCCCCc3nnc(-c4ccc(C)cc4O)n3N)n2N)c(O)c1`, the growth inhibition is 9.2% in assay [1]; -21.9% in assay [2]; 3.75% in assay [3]; 7.5% in assay [4]; 1.75% in assay [5]; 0.5% in assay [6].
As to `CCc1c(C#N)c(=O)[nH]c(=O)n1CCN1CCN(C(=O)NCCCCCCNC(=O)N2CCN(CCn3c(CC)c(C#N)c(=O)[nH]c3=O)CC2)CC1`, the growth inhibition in assay [1] is 4.6%; in assay [2] it was 2.55%; in assay [3] it was -14.4%; in assay [4], -23.6%; in assay [5], 2.7%; in assay [6] it was -26.1%.
Turning to `COC/N=C(\NC#N)NCOC`, the growth inhibition is 20.5% in assay [1]; -1% in assay [2]; 9.5% in assay [3]; 14% in assay [4]; -11.7% in assay [5]; 23.2% in assay [6].
With `CCCCCCCCCCCCCCCCSc1ccc2ccccc2c1`, the growth inhibition in assay [1] is 37.9%; in assay [2], -13.8%; in assay [3] it was 41.3%; in assay [4], -7.5%; in assay [5], -3.45%; in assay [6] it was 0.2%.
Take `CCCCN(C(=O)CCC)c1ccccc1`: the growth inhibition in assay [1] was -71.1%; in assay [2] it was -0.75%; in assay [3] it was -11.9%; in assay [4], -40%; in assay [5], -11.2%; in assay [6] it was -10.1%.
As for `CN(C)C1=CC(=S)NC2CCCCC12` (stereo unspecified), the growth inhibition is 4.1% in assay [1]; -4.7% in assay [2]; 10.6% in assay [3]; 2.05% in assay [4]; -10.1% in assay [5]; 22.1% in assay [6].
